{"source": "PubChem BioAssay AID1347170", "about": "(National Center for Advancing Translational Sciences (NCATS), 2019)", "note": "Records with an inconclusive call do not appear. Calls of active or inactive are those of the source. Calls come from the whole dose curve; as a rule, active = well fitted cell-killing curve with a large enough effect; inconclusive = small, poorly fitted or top-dose-only effect, or another doubt; inactive = flat fitted curve, though single readings scatter.", "data": [{"experiment": "Vero cells viability counterscreen for qRT-PCR qHTS assay of selected Zika virus inhibitors", "settings": "CellTiter-Glo ATP luminescence, 24 h; series mostly up to 41.8 µM; activity change, negative = cytotoxicity: at the top concentration", "excerpt": "Assay Submitters (PI): Avindra Nath, Ph.D., National Institute of Neurological Disorders and Stroke (NINDS), Bethesda, MD Radhakrishnan Padmanabhan, Ph.D., Georgetown University (GU), Washington D.C. Zika Virus causes congenital defects, including microcephaly and is associated with Guillain-Barre syndrome, eningoencephalitis and myelitis in infected adult. […] Using a target-based approach, we hope to establish a screening paradigm to uncover novel, cell-active NS2B-NS3 protease (Zika Virus) specific inhibitors from NCATS' collection of small molecules using qHTS. […] Four assay panel was created to identify potential Zika Virus inhibitors. Namely, (1) GU unlinked NS2B-NS3 AMC tagged protease qHTS, (2) GU unlinked NS2B-NS3 Rhodamine tagged protease qHTS, (3) NINDS linked NS2B-NS3 AMC tagged protease qHTS, (4) NINDS linked NS2B-NS3 Rhodamine tagged protease qHTS. Inhibitors of the Zika virus primary screens are confirmed using qRT-PCR secondary assays, mCherry orthogonal assay, and Vero cells viability counterscreen. Cytotoxic compounds identified in the Vero cell viability counterscreen were excluded from the list of potential Zika virus inhibitors. Early Translation Branch (ETB) National Center for Advancing Translational Sciences (NCATS), Rockville, MD National Institute of Health (NIH), Bethesda, Maryland\nVero Cell Viability Assay: Vero cell cytotoxicity was determined using a luminescent readout with CellTiter Glo reagent (Promega, Madison, WI), which is based on measuring the ATP content within cells. Briefly, 4 uL of Vero cells at 2.5 x 10^5 cells/mL in DMEM containing 4% FBS were dispensed into 1536-well solid bottom tissue treated white plate using a Multidrop Combi dispenser (Thermo Scientific). Plates were incubated at 37 degrees C, 95% humidity, and 5% CO2 overnight to allow for cell attachment. Compounds were dissolved in DMSO at different concentrations and transferred via pintool (Wako Automation), for a final concentration of 57 uM - 0.029 uM. Plates were again incubated for 24 hours, followed by a 2 uL addition of CellTiter Glo. Finally, plates were incubated for 30 minutes at 37 degrees C and 5% CO2 before being read on a ViewLux (Perkin Elmer) for luminescence.", "values": [{"smiles": "CCOC(=O)c1ccc(N2C(=O)c3n[nH]c(-c4cccs4)c3C2c2ccc(Cl)cc2Cl)cc1", "note": "(stereo not given)", "Potency": "25.1 µM (active)"}, {"smiles": "CC(C)c1ccc2c(c1)c(SC(C)(C)C)c(CC(C)(C)C(=O)O)n2Cc1ccc(Cl)cc1", "Potency": "15.8 µM (active)"}, {"smiles": "Cc1cc(C)cc(C(=O)N(C)[C@H](Cc2ccc(-c3ccccc3)cc2)C(=O)N[C@@H](Cc2c[nH]c3ccccc23)C(=O)O)c1", "activity change, negative = cytotoxicity": "0.744% (inactive)"}, {"smiles": "O=C(O)CC1CCC(c2ccc(-c3ccc(Nc4ccc(C(F)(F)F)nc4)cn3)cc2)CC1", "note": "(stereo not given)", "activity change, negative = cytotoxicity": "1.67% [at 31.5 µM] (inactive)"}, {"smiles": "O=C(Nc1ccc([N+](=O)[O-])cc1Cl)c1cc(Cl)ccc1O", "Potency": "inactive"}, {"smiles": "Oc1cc2ccccc2c2ccccc12", "Potency": "11.2 µM (active)"}, {"smiles": "N#CC(c1ccnc(OCc2ccc(CN3CCOCC3)cc2)n1)c1nc2ccccc2s1", "note": "(stereo not given)", "activity change, negative = cytotoxicity": "0.993% (inactive)"}, {"smiles": "Cc1nc(C2CCCCC2)c(-c2ccc(S(N)(=O)=O)c(F)c2)o1", "activity change, negative = cytotoxicity": "1.12% (inactive)"}, {"smiles": "CN(CC(=O)N(Cc1ccc(C2CCCCC2)cc1)c1ccc(C(=O)O)cc1)S(=O)(=O)c1c(F)c(F)c(F)c(F)c1F", "Potency": "7.94 µM (active)"}, {"smiles": "CC(C)=CCc1c2c(c3occ(-c4ccc(O)c(O)c4)c(=O)c3c1O)C=CC(C)(C)O2", "Potency": "8.91 µM (active)"}, {"smiles": "Cc1cccc(C)c1NS(=O)(=O)c1ccc(NS(=O)(=O)c2ccc3c(c2)OCCO3)cc1", "activity change, negative = cytotoxicity": "-20.5% (inactive)"}, {"smiles": "CC(Oc1ccccc1)C(=O)Nc1ccc(C(=O)OCc2cc(=O)n3nc(C4CC4)sc3n2)cc1", "note": "(stereo not given)", "activity change, negative = cytotoxicity": "-16.1% (inactive)"}, {"smiles": "O=C(O)C1(Cc2cccc(Nc3nccs3)n2)CCC(Oc2cccc(Cl)c2F)CC1", "note": "(stereo not given)", "activity change, negative = cytotoxicity": "-0.248% (inactive)"}, {"smiles": "CCc1oc2ccccc2c1C(=O)c1cc(Br)c(O)c(Br)c1", "activity change, negative = cytotoxicity": "-18% (inactive)"}, {"smiles": "O=C(O)c1ccc(S(=O)(=O)N(Cc2ccc(OC(F)(F)F)cc2)c2ncc(C(F)(F)F)cc2Cl)cc1", "activity change, negative = cytotoxicity": "-6.33% (inactive)"}, {"smiles": "Cc1ccc2c(=O)c3ccccc3n(CCCN)c2c1C", "activity change, negative = cytotoxicity": "-11.4% (inactive)"}, {"smiles": "COc1cccc(-n2nc(C(=O)O)cc2-c2ccc(C3CCCCC3)c(Cl)c2)c1", "activity change, negative = cytotoxicity": "-0.0617% [at 31.5 µM] (inactive)"}, {"smiles": "COc1ccc(-c2ccccc2)cc1NS(=O)(=O)c1cc(Cl)cc(Cl)c1O", "activity change, negative = cytotoxicity": "-4.47% [at 20.9 µM] (inactive)"}, {"smiles": "Oc1c(Cl)cc(Cl)c(Cl)c1Cc1c(O)c(Cl)cc(Cl)c1Cl", "Potency": "35.5 µM (active)"}, {"smiles": "CC(C)(C)Sc1c(CC(C)(C)C(=O)O)n(Cc2ccc(Cl)cc2)c2ccc(OCc3ccc4ccccc4n3)cc12", "activity change, negative = cytotoxicity": "-21.7% (inactive)"}, {"smiles": "O=C(O)c1ccc(-n2nc(-c3ccccc3O)nc2-c2ccccc2O)cc1", "activity change, negative = cytotoxicity": "12.3% [at 31.5 µM] (inactive)"}, {"smiles": "C=C1c2cccc(O)c2C(O)=C2C(=O)[C@]3(O)C(O)=C(C(N)=O)C(=O)[C@@H](N(C)C)[C@@H]3[C@@H](O)[C@H]12", "Potency": "inactive"}, {"smiles": "Oc1cccc(-c2c3nc(c(-c4cccc(O)c4)c4ccc([nH]4)c(-c4cccc(O)c4)c4nc(c(-c5cccc(O)c5)c5ccc2[nH]5)CC4)C=C3)c1", "activity change, negative = cytotoxicity": "13.5% [at 31.5 µM] (inactive)"}, {"smiles": "N#CC1(c2cccc(C(=O)Nc3cc(Oc4ccc5nc(NC(=O)C6CC6)sc5n4)ccc3F)c2Cl)CC1", "activity change, negative = cytotoxicity": "2.11% (inactive)"}, {"smiles": "O=C(O)c1c(Sc2ccccc2)c2cc(Cl)ccc2n1Cc1ccc(Cl)cc1", "activity change, negative = cytotoxicity": "-7.82% (inactive)"}, {"smiles": "Cc1ccc2nc(NS(=O)(=O)c3ccc(Cl)cc3)c(Nc3ccc(C(=O)O)cc3)nc2c1", "activity change, negative = cytotoxicity": "-1.12% (inactive)"}, {"smiles": "O=C(O)Cn1nnc(-c2cc(N3CCC(Oc4cc(F)ccc4Br)CC3)no2)n1", "activity change, negative = cytotoxicity": "-3.72% (inactive)"}, {"smiles": "O=C(O)Cc1cccc(OCCCN(Cc2cccc(C(F)(F)F)c2Cl)CC(c2ccccc2)c2ccccc2)c1", "activity change, negative = cytotoxicity": "-4.01% (inactive)"}, {"smiles": "O=C(O)c1ccc2c(ccc3nn(-c4ccc(/C=C/c5ccc(-n6nc7ccc8cc(C(=O)O)ccc8c7n6)cc5[S+](=O)([O-])[O-])c([S+](=O)([O-])[O-])c4)nc32)c1", "activity change, negative = cytotoxicity": "2.1% [at 31.5 µM] (inactive)"}, {"smiles": "O=C(O)c1cccc(-c2ccc(-c3cn(C(=O)N4CCCCC4Cc4ccccc4)nn3)cc2)c1", "note": "(stereo not given)", "activity change, negative = cytotoxicity": "7.83% [at 31.5 µM] (inactive)"}, {"smiles": "N#CC1C(=O)Nc2scc(-c3ccc(-c4ccccc4O)cc3)c2C1=O", "note": "(stereo not given)", "activity change, negative = cytotoxicity": "11.9% [at 31.5 µM] (inactive)"}, {"smiles": "O=C(O)Cc1cc(I)c(Oc2ccc(O)c(I)c2)c(I)c1", "activity change, negative = cytotoxicity": "-1.74% (inactive)"}, {"smiles": "COc1cc(/C=C/c2ccccc2)c(C(=O)O)c(O)c1CC=C(C)C", "activity change, negative = cytotoxicity": "-3.97% [at 31.5 µM] (inactive)"}, {"smiles": "CCCCCCCOc1cc2c(cc1/C(C)=C/c1ccc(C(=O)O)cc1)C(C)(C)CCS2(=O)=O", "activity change, negative = cytotoxicity": "-9.56% [at 31.5 µM] (inactive)"}, {"smiles": "CCCCCc1ccc(/C=C/C(=O)Nc2cc(Cl)ccc2C(=O)O)cc1", "activity change, negative = cytotoxicity": "-16.7% [at 31.5 µM] (inactive)"}, {"smiles": "Cc1ccn(-c2cc(Cl)ccc2[C@@H](Oc2cc(-c3ccc(C[C@H](N)C(=O)O)cc3)nc(N)n2)C(F)(F)F)n1", "activity change, negative = cytotoxicity": "-1.61% (inactive)"}, {"smiles": "CCOc1ccc(-c2cc(NC(=O)c3c(F)cccc3F)c(C(=O)O)s2)cc1", "activity change, negative = cytotoxicity": "1.74% (inactive)"}, {"smiles": "Cc1ccn(-c2ccc(-c3ncco3)cc2)c(=O)c1-c1ccc2nc(N)ncc2c1", "activity change, negative = cytotoxicity": "-2.48% (inactive)"}, {"smiles": "CCOc1c2c(c(OCC)c3ccccc13)C(=O)N(c1ccc(CC(=O)NS(=O)(=O)c3ccccc3)cc1)C2", "activity change, negative = cytotoxicity": "1.74% (inactive)"}, {"smiles": "CC(=O)O[C@@H]1C[C@]2(C)[C@@]3(CCC4[C@@]5(C)CC[C@H](O[C@@H]6O[C@H](C(=O)O)[C@@H](O)[C@H](O[C@@H]7O[C@H](CO)[C@H](O)[C@H](O)[C@H]7O[C@@H]7O[C@@H](C)[C@H](O)[C@@H](O)[C@H]7O[C@@H]7OC[C@](O)(CO)[C@H]7O)[C@H]6O[C@@H]6O[C@H](CO)[C@H](O)[C@H](O)[C@H]6O)C(C)(C)C5CC[C@]42C)O[C@@H](O)[C@]12C3CC(C)(C)[C@@H](OC(=O)/C=C/c1ccc(O)c(O)c1)[C@@H]2OC(=O)/C=C/c1ccccc1", "note": "(stereo not given in full)", "activity change, negative = cytotoxicity": "2.61% [at 7.93 µM] (inactive)"}]}]}
